{
  "source": "paper PMC7819943",
  "about": "“Rice protein-binding microarrays: a tool to detect cis-acting elements near promoter regions in rice”",
  "note": "Over roughly 35,000 sequences, “fluorescence intensity (a.u.)” has its median near 10,000; the highest 2% begin near 52,000. The list comes from a sample in which the highest values are over-represented; it also holds similar and randomly drawn sequences.",
  "data": [
    {"biological_target": "T1, OsWOX13 (Oryza sativa, UniProt Q5QMM3 1-267)", "T1 sequence": "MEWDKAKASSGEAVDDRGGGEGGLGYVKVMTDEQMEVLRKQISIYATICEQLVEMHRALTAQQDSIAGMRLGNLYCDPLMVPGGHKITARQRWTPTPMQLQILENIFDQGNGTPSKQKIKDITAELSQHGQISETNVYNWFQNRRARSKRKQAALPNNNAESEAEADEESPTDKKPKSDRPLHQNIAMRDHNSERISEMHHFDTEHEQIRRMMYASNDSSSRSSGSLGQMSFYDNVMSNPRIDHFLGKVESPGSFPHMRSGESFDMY", "test": "protein-binding microarray (RPBM); PBS, 2% BSA, 51.3 ng/ul salmon testes DNA, 50 uM zinc acetate, 200 nM TF, 25 C, 1 h; high values mean tight binding", "details": "protein: recombinant; tags: N-terminal polyhistidine and DsRed monomer fusion (pET32a); label: CyDye5-dUTP incorporated in the synthesized complementary strand; 3' TTTTT single-stranded linker to array surface; dsDNA, one strand shown", "summary_of_the_method": "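The binding signal for each feature is its fluorescence intensity in arbitrary units. An Axon 4000B scanner was used to read a custom Agilent array that had been made double-stranded with Cy5-dUTP primer extension, blocked with 2% BSA, incubated at 25 °C for 1 h with 200 nM protein in PBS, 2% BSA, salmon testes DNA and 50 µM zinc acetate, and washed. The protein was an N-terminal polyhistidine–DsRed transcription factor fusion from E. coli BL21-CodonPlus, purified on Ni–NTA.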", "values": [
      {"sequence": "ACCTTTTCCGCGTGTTGTGTCTGTTTGTTGAAGATGAATTCGGAGTCACCTAGTGCAG", "binding signal": "3280 fluorescence intensity (a.u.)"},
      {"sequence": "AATGCTAATGACAGATTAATTAGGCTTAATAAATTTGTCTCGGAGTCACCTAGTGCAG", "binding signal": "29500 fluorescence intensity (a.u.)"},
      {"sequence": "TGCTAATGACTGATTAATTAGGCTTAATAAATTCGTCTTGCGGAGTCACCTAGTGCAG", "binding signal": "35300 fluorescence intensity (a.u.)"},
      {"sequence": "TGCTAATGACTGATTAATTAGGCTTAATAAATTTGTCTCGCGGAGTCACCTAGTGCAG", "binding signal": "64800 fluorescence intensity (a.u.)"},
      {"sequence": "TATAATAATTAAAACTCAATCAATCATACGTTAATAGCACCGGAGTCACCTAGTGCAG", "binding signal": "20000 fluorescence intensity (a.u.)"},
      {"sequence": "ATGATGATTGTTAGTGGATGATGATGTGTCATCTTGTTAACGGAGTCACCTAGTGCAG", "binding signal": "38400 fluorescence intensity (a.u.)"},
      {"sequence": "CACGGATTATTTTGAGCAATTACCGCTCTAATCCGGGGCGCGGAGTCACCTAGTGCAG", "binding signal": "3600 fluorescence intensity (a.u.)"},
      {"sequence": "ACACATAATGTAATCTATTTTGATATAACCAAAAGCTGTTCGGAGTCACCTAGTGCAG", "binding signal": "7540 fluorescence intensity (a.u.)"},
      {"sequence": "TGGTCCTTTACATTGCAATTAATTTGTTTGGAATTTATTACGGAGTCACCTAGTGCAG", "binding signal": "8240 fluorescence intensity (a.u.)"},
      {"sequence": "GATAATTGACAAGATTGAACCATATGTGATGTATTATTTCCGGAGTCACCTAGTGCAG", "binding signal": "53200 fluorescence intensity (a.u.)"},
      {"sequence": "GGATGTCATGATAATTGACTTATGACAATGTGATTATTTCCGGAGTCACCTAGTGCAG", "binding signal": "19700 fluorescence intensity (a.u.)"},
      {"sequence": "GTATAATTGACAGATGAATTTCACGCAAGAGTATATTGAGCGGAGTCACCTAGTGCAG", "binding signal": "55900 fluorescence intensity (a.u.)"},
      {"sequence": "AATTATTGATTTGATGAAACTAATTTAGTATTATAAAGAGCGGAGTCACCTAGTGCAG", "binding signal": "51000 fluorescence intensity (a.u.)"},
      {"sequence": "CAGTATATAAATAATTTGAATTAGATGAGATATATCCTAGCGGAGTCACCTAGTGCAG", "binding signal": "8160 fluorescence intensity (a.u.)"},
      {"sequence": "AGATAATTTGTGATTGATGTCATAGTAGTAGAGAAAACCACGGAGTCACCTAGTGCAG", "binding signal": "46800 fluorescence intensity (a.u.)"},
      {"sequence": "GATTATAATTTGTAAGATAATTGACCATGGAGAAGATTCACGGAGTCACCTAGTGCAG", "binding signal": "16300 fluorescence intensity (a.u.)"},
      {"sequence": "ATATATATTGATTATATGTTTATTTTGTATGAAGATGTTCCGGAGTCACCTAGTGCAG", "binding signal": "34900 fluorescence intensity (a.u.)"},
      {"sequence": "TATAATTGATTATTGTGACCTCATGATAGAGACAAGACCACGGAGTCACCTAGTGCAG", "binding signal": "53500 fluorescence intensity (a.u.)"},
      {"sequence": "ATCTCAATCAGCAACACAAATGACCCTGACCCACGATCCACGGAGTCACCTAGTGCAG", "binding signal": "20900 fluorescence intensity (a.u.)"},
      {"sequence": "GCCGTTAGTTAATTATTATCCGGTAAAGAAGATTAGTAGTCGGAGTCACCTAGTGCAG", "binding signal": "12200 fluorescence intensity (a.u.)"},
      {"sequence": "CGTTTCTTGATTCGATGGTTGATGGATTTTGGTTTGTGGACGGAGTCACCTAGTGCAG", "binding signal": "4980 fluorescence intensity (a.u.)"},
      {"sequence": "ATCACCTAATCAATTGAATCCATCAATTCAAGTAGATTCACGGAGTCACCTAGTGCAG", "binding signal": "9390 fluorescence intensity (a.u.)"},
      {"sequence": "GCACACATGATCAATCAATTAATAGATTAGGTAGGTACGGCGGAGTCACCTAGTGCAG", "binding signal": "51100 fluorescence intensity (a.u.)"},
      {"sequence": "ATTGATTTGATGAAACTAATTTACGGCACAATAGCAAATCCGGAGTCACCTAGTGCAG", "binding signal": "57600 fluorescence intensity (a.u.)"},
      {"sequence": "AAATATATTCAATTATTGATTTGATGAAACTAATTTCGTACGGAGTCACCTAGTGCAG", "binding signal": "23500 fluorescence intensity (a.u.)"},
      {"sequence": "GGCAATCAATTATTAATTGATTAATTCCATGAATAGCACACGGAGTCACCTAGTGCAG", "binding signal": "64900 fluorescence intensity (a.u.)"},
      {"sequence": "TTATGAAAATATATTTAATTATTGATTTGATGAAACTAATCGGAGTCACCTAGTGCAG", "binding signal": "5790 fluorescence intensity (a.u.)"},
      {"sequence": "TATATATATATATATATATAGACACACACATCAACAACAACGGAGTCACCTAGTGCAG", "binding signal": "16000 fluorescence intensity (a.u.)"},
      {"sequence": "TTAATTGCTATGTTTTGACCAGTCAACGCATAGGTCGTTTCGGAGTCACCTAGTGCAG", "binding signal": "15500 fluorescence intensity (a.u.)"},
      {"sequence": "ATTGCACAGATTGTGACTAATTTGCGAGACGAATCTTTTACGGAGTCACCTAGTGCAG", "binding signal": "7340 fluorescence intensity (a.u.)"},
      {"sequence": "TTGGAATTTGGGGATTGGGAAGAGAGAAATCAGATTGGAACGGAGTCACCTAGTGCAG", "binding signal": "4300 fluorescence intensity (a.u.)"},
      {"sequence": "CGGAAGATTGGAATGGAAATCGGAGAGAGCAGGGGCGGTGCGGAGTCACCTAGTGCAG", "binding signal": "12800 fluorescence intensity (a.u.)"},
      {"sequence": "ATTAATTAGCTGCCCGCAGACAAGACCCGTGACTTTGGCCCGGAGTCACCTAGTGCAG", "binding signal": "23800 fluorescence intensity (a.u.)"},
      {"sequence": "ATAATTAAAACTCAATTAATCACACGTTATTATCACATCGCGGAGTCACCTAGTGCAG", "binding signal": "14200 fluorescence intensity (a.u.)"},
      {"sequence": "TACAATTATGATTTGCCTTCAAATTTGCATTTTCATATTTCGGAGTCACCTAGTGCAG", "binding signal": "13500 fluorescence intensity (a.u.)"},
      {"sequence": "GAAGATTTAATTGCAACAAATTTAATAGTGCAATCGGATCCGGAGTCACCTAGTGCAG", "binding signal": "40800 fluorescence intensity (a.u.)"},
      {"sequence": "AATTAACATCAATAACAAAGTGTTGTACTGTAATCATCTTCGGAGTCACCTAGTGCAG", "binding signal": "4050 fluorescence intensity (a.u.)"},
      {"sequence": "TACTATTAATCAATCACATATAATTAACAATTAGTGTGATCGGAGTCACCTAGTGCAG", "binding signal": "41200 fluorescence intensity (a.u.)"},
      {"sequence": "TAGTACTCTCAATTAATTACAAACCACACCATCAAATTCTCGGAGTCACCTAGTGCAG", "binding signal": "7020 fluorescence intensity (a.u.)"},
      {"sequence": "TATAATTAATTATTTGCTAGATTTCATTCATATGACAATTCGGAGTCACCTAGTGCAG", "binding signal": "54600 fluorescence intensity (a.u.)"},
      {"sequence": "ATAATAATTAATATTTCATTAATTATATGCTAACGAGTTTCGGAGTCACCTAGTGCAG", "binding signal": "43400 fluorescence intensity (a.u.)"},
      {"sequence": "TATTTAATTGCAACGAATACAATAGTTTAATCGGATTATACGGAGTCACCTAGTGCAG", "binding signal": "9360 fluorescence intensity (a.u.)"},
      {"sequence": "AAAGATTGCCGAGTTTAATTGCAATCAATTACGGGAAGATCGGAGTCACCTAGTGCAG", "binding signal": "52900 fluorescence intensity (a.u.)"},
      {"sequence": "GCTTAATTAACAATCAACATAACTACTAACTAGTGTTGTTCGGAGTCACCTAGTGCAG", "binding signal": "57300 fluorescence intensity (a.u.)"},
      {"sequence": "GGTTAATCAATCAATCAGTTAATTACACAATTACTCACATCGGAGTCACCTAGTGCAG", "binding signal": "57300 fluorescence intensity (a.u.)"}
    ]}
  ]
}
